Screening results from PubChem.
The full list was thinned out, with hits kept by preference.
ST2 IL33 inh: inhibitors of human ST2 (IL1RL1) binding to IL-33, primary screen, biochemical, AlphaLISA; AlphaLISA ST2-Fc/biotin-IL-33 interaction, 1 h; inhibition, % for hits at 17 µM; AID 1259354, 2018; actives 2.3% (n = 78,000); in the data active = inhibition above about 30%
Target sequence (Q01638 whole entry, looked up): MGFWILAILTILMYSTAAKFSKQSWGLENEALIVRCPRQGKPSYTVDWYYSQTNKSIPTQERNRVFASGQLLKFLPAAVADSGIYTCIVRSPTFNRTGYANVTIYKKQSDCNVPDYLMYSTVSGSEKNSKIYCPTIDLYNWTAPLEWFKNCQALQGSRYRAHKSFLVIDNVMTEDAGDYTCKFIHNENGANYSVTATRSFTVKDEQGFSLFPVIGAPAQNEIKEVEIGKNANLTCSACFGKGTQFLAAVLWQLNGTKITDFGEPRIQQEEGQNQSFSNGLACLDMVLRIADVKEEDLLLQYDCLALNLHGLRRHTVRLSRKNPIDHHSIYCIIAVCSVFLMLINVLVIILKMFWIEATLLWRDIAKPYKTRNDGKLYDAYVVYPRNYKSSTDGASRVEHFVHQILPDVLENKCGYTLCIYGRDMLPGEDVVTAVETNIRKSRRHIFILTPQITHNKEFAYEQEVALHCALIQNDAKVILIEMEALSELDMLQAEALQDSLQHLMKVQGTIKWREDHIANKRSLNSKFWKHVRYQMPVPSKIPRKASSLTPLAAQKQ
* hit, by the source's call; i = inactive.

SMILES | ST2 IL33 inh
Nc1c(C(=O)C2CC2)sc2nc(-c3cccs3)cc(C(F)(F)F)c12 | i
COc1cc2c(cc1OC)C(C(=O)Nc1ccc(C)c(F)c1)C(c1cccs1)N(C)C2=O (stereo not drawn) | i
COC(=O)[C@@H]1Cc2ncn(Cc3ccc(Cl)cc3)c2CN1Cc1ccc(F)cc1 | i
CC(=O)[C@]1(O)Cc2c(O)c3c(c(O)c2[C@@H](O[C@H]2C[C@H](N)[C@H](O)[C@H](C)O2)C1)C(=O)c1ccccc1C3=O | 34%*
COc1ccccc1NS(=O)(=O)c1ccc(Cl)cc1 | i
COc1cc(C(=O)N2CCN3C(=O)CNC(=O)C3C2)ccn1 (stereo not drawn) | i
CCOc1ccc(NC(=O)c2cnc3scc(C)n3c2=O)cc1 | i
CC(C)[C@@H](C)n1c(CCc2ccccc2)n[nH]c1=O | i
COc1ccc(C=Nc2ccc(O)cc2)c(OC)c1 | 32%*
COc1ccc(-c2csc(NC(=O)C3CC=CCC3C(=O)O)n2)cc1 (stereo not drawn) | i
O=C(Cn1c2ccccc2c(=O)c2ccccc21)Nc1ccc(C(F)(F)F)cc1 | i
COc1cc(C(=O)N2CCN(Cc3cccc(Cl)c3)CC2)cc(OC)c1OC | i
COc1ccc(NC2CC(=O)N(c3cccc(Cl)c3)C2=O)cc1 (stereo not drawn) | i
Cc1ccc[n+](C2C(c3ccc([N+](=O)[O-])cc3)C(C#N)=C([S-])NC2(O)C2CC2)c1 (stereo not drawn) | 50%*
Cc1c(C=O)c2ccccc2n1CC(=O)NCc1ccc2c(c1)OCO2 | i
Cn1cc(CC(=O)NCC2CCCO2)c2ccccc21 (stereo not drawn) | i
Cc1ccc(-c2csc(/C(C#N)=C/c3cccnc3)n2)c(C)c1 | 34%*
O=C(COc1ccccc1Cl)Nc1ccc(S(=O)(=O)N2CCc3ccccc32)cc1 | i
CC(c1ccc(-c2ccc(C(=O)O)c(Cl)c2)cc1)N1CCCCC1 (stereo not drawn) | i
O=C1CC(Nc2ccc(N3CCOCC3)cc2)C(=O)N1c1ccc2c(c1)OCO2 (stereo not drawn) | 55%*
CC1=C(n2nnc3ccccc32)C(c2ccccc2)C(C#N)=C(N)O1 (stereo not drawn) | i
CCn1cc(C=C2C(=O)OC(C)(C(C)(C)C)OC2=O)c2ccccc21 (stereo not drawn) | 44%*
C=CCN(CC=C)C(=O)C(c1ccccc1)c1ccccc1 | i
CCc1[nH]c2c(CNC(=O)CCn3ccnc3CC)cc(C)cc2c1C | i
CCN1/C(=c2/sc3nc4ccccc4n3c2=O)C=Cc2cc(C)ccc21 | i
SMILES | ST2 IL33 inh
Cc1ccc(C(=O)Nc2ncc(S(=O)(=O)c3ccc([N+](=O)[O-])cc3)s2)cc1C | i
O=C(O)c1nccnc1C(=O)Nc1ccc(Br)cc1 | i
COc1ccc2oc(=Nc3cccc(C#N)c3)c(C(=O)NC(C)=O)cc2c1 | i
Cc1cc(=O)oc2c3c(ccc12)OCN(c1ccc(Cl)cc1)C3 | i
COc1ccc(S(=O)(=O)N(CC(=O)Nc2ccc(F)cc2F)Cc2ccccc2)cc1 | i
O=c1c2ccccc2nc(/C=C/c2ccc(O)cc2)n1CCCO | i
O=C1CC(Nc2ccccc2)C(=O)N1c1ccc(Br)cc1 (stereo not drawn) | i
O=C(CN1CCN(Cc2ccc(Cl)cc2)C1=O)NC1CCCCCC1 | i
COc1ccccc1CN1CCCC(O)C1 (stereo not drawn) | i
COc1cc(/C=C2\C(=O)Nc3ccc(Br)cc32)cc([N+](=O)[O-])c1O | 31%*
Cc1ccc2c(c1)C(=O)C(=O)N2 | i
O=C(c1ccc([N+](=O)[O-])cc1)N1CCSC1c1cccc(Cl)c1 (stereo not drawn) | i
COC(=O)[C@@H]1Cc2ncn(Cc3ccc(OC)cc3)c2CN1Cc1ccc(OC)cc1 | 89%*
CCCc1nc2nc[nH]n2c(=O)c1NC(=O)Nc1ccccc1F | i
CCCOc1ccc(-c2nc3s/c(=C\c4cc(OC)ccc4OC)c(=O)n3n2)cc1 | i
Cc1cccn(CC(=O)c2ccc(-c3ccccc3)cc2)c1=N | i
CCN1CCc2c(sc(NC(=O)c3ccc(Cl)cc3)c2C(=O)OC)C1 | 89%*
Nc1nc2ccc(Oc3ccc4nc(N)sc4c3)cc2s1 | i
Cc1ccc(-n2c(SCC(=O)Nc3ccccc3F)nc3c(c2=O)SCC3)cc1 | 32%*
O=C(CSc1cn(Cc2ccc(F)cc2)c2ccccc12)Nc1nccs1 | i
COc1ccccc1Nc1nc(-c2ccc([N+](=O)[O-])cc2)nc2ccccc12 | i
Cc1ccc(N=Cc2cc(Cl)cc([N+](=O)[O-])c2O)c(O)c1 | 35%*
Cc1[nH]n(-c2ccc([N+](=O)[O-])cc2)c(=O)c1C=NCC(O)c1ccccc1 (stereo not drawn) | i
CC(C)C(NS(=O)(=O)c1cccs1)C(=O)N(C)Cc1ccccc1 (stereo not drawn) | i
COc1ccc(N=Cc2c(O)n(-c3ccccc3OC)c(=O)c3ccccc23)c(OC)c1 | 31%*
SMILES | ST2 IL33 inh
COc1ccc(CNC(=O)C[C@@H]2CCNC[C@@H]2Cc2cc(-c3ccccc3)on2)cc1OC | i
CC(C(=O)Nc1ccc(F)cc1)N1C(=O)c2ccccc2C1=O (stereo not drawn) | i
CC1=C(C#N)c2nc(N)c(C#N)c(C)c2/C1=C\c1cccc([N+](=O)[O-])c1 | i
CCNC(=O)O[C@@H]1CO[C@H]2[C@@H]1OC[C@@H]2NC(=O)Nc1ccc(C(C)C)cc1 | i
CCN(CC)C(=O)Cn1cc(/C=C2\C(=O)NC(=O)N(CC)C2=O)c2ccccc21 | i
COc1ccc(C2CC(=O)n3nc(-c4ccc(C)cc4)nc3S2)cc1OC (stereo not drawn) | i
CN1CCn2nc(-c3nc4ccccc4n3C)cc2C1 | i
CCOC(=O)C1(C/C=C/c2ccccc2)CCCNC1 (stereo not drawn) | i
COc1ccc(-c2cnn(-c3ccccc3)c2N)cc1OC | i
COc1ccc(C2SCCN2S(=O)(=O)c2ccc(C)cc2)cc1[N+](=O)[O-] (stereo not drawn) | i
COc1ccc(CNS(=O)(=O)c2ccc3c(c2)CCN3C(=O)C2CC2)cc1 | i
CC(C)Oc1cccc(C(=O)Nc2cc(-c3nc4ncccc4o3)ccc2Cl)c1 | i
Cc1c(N=Cc2ccc([N+](=O)[O-])o2)c(=O)n(-c2ccccc2)n1C | i
CC1=C[C@@H](CNC(=O)c2ccccc2)[C@H](C(C)C)C[C@H]1CC(=O)O | i
COc1ccccc1/C=C1\N=C(c2cccc([N+](=O)[O-])c2)OC1=O | i
COc1ccc(NS(=O)(=O)c2ccc(Br)s2)cc1OC | i
O=C(Cc1c(C(=O)O)[nH]c2ccc(Cl)cc12)Nc1ccc(C(F)(F)F)cc1 | i
O=C(O)c1ccc(O)c(C=Nc2ccc3oc(-c4cccc(Cl)c4)nc3c2)c1 | i
CN(C)C(=O)c1ccc2c(c1)NC(=O)C1CCCCN21 (stereo not drawn) | i
O=C(Nc1ccc(NC(=O)c2ccc([N+](=O)[O-])o2)cc1Cl)c1ccccc1 | i
Cc1ccc(CNS(=O)(=O)c2ccc(Br)s2)cc1 | i
CC(=O)c1ccc(NC(=O)N[C@H]2CO[C@H]3[C@@H]2OC[C@H]3OC(=O)Nc2cccc(C(C)=O)c2)cc1 | 85%*
COC(=O)C1=C(NC(=O)c2ccc(C(C)(C)C)cc2)CCS1 | 53%*
COc1ccccc1N1CCN(C(=O)c2sc3ccccc3c2Cl)CC1 | i
O=c1c2cc3c(=O)n(Cc4ccccc4)c(=O)c3cc2c(=O)n1Cc1ccccc1 | i
